The source of these data is PubChem BioAssay AID1778 (Sanford-Burnham Center for Chemical Genomics, 2009).

The structures appear in SMILES notation. The whole screen tested about 290,000 compounds, of which about 260 (0.09%) were called active. Rule as the data show it: active = inhibition above about 50%; inactive = the rest. For the sample, actives were picked, then their nearest neighbours and some compounds at random. Measured potencies and affinities stand elsewhere.

Sequence of Kappa-type opioid receptor (Homo sapiens) (P41145 whole entry, looked up): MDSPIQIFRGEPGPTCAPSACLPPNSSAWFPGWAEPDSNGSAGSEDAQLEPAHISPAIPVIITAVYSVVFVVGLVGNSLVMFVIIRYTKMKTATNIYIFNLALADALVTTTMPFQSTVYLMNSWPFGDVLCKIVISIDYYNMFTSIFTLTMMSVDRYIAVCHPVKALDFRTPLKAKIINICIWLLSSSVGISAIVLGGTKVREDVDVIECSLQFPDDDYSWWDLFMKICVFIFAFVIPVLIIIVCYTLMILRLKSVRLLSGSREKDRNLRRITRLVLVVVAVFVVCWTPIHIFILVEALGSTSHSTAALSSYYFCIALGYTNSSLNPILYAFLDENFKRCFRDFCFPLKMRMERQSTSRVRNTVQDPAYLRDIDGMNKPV

The experiment has as its target Kappa-type opioid receptor (Homo sapiens) (UniProt P41145). In words: KOR antagonists, beta-arrestin recruitment, cell-based, luminescence, uHTS (AID 1778). The settings on record: antagonist mode, hits give high values; at 10 µM unless noted.
By inhibition is commonly meant the change of the read-out against control, counted positive when it falls. With `CN(C)S(=O)(=O)c1cccc(C(=O)Nc2cc(Cl)ccc2O)c1`, the inhibition is -1.5% (inactive).

Regarding `Cc1cccc(NS(=O)(=O)c2ccccc2)n1`, the inhibition is 12.4% (inactive).

Turning to `O=C(NC1CC2CCCC(C1)N2Cc1ccccc1)c1ccc([N+](=O)[O-])cc1` (centres undefined), the inhibition was 29.6% [at 20 µM] (inactive).

As to `O=C(Nc1cccc(F)c1)N1CC=C(n2c(=O)[nH]c3ccccc32)CC1`, the inhibition is 46.2% (inactive).

`O=C(OCn1ncc(Br)c(Br)c1=O)c1c(F)cccc1F`: the inhibition was 28% (inactive).

In the case of `Oc1[nH]c(N=C2N=c3ccccc3=N2)c2ccccc12`, the inhibition was 59.4% (active).

`CC1=CC(=Nc2c(C)n(C)n(-c3ccccc3)c2=O)C=CC1=O`: the inhibition is 35.7% (inactive).

As for `CN(Cc1cnn(-c2ccccc2)c1)C(=O)C1CCC(=O)N(C2CC2)C1` (centres undefined), the inhibition was 9.1% (inactive).

`O=C(NCc1cccnc1)C1c2ccccc2C(=O)N1C1CCCCCC1` (centres undefined): the inhibition is -16.6% (inactive).

For the molecule `CCN(CC)CC#Cc1ccc(C)cc1`, the inhibition was -6.4% (inactive).

`O=C(Sc1cccc2cccnc12)c1ccc(F)cc1`: the inhibition is 73.6% (active).

`O=C(O)c1ccccc1Nc1cc(Cl)c2nonc2c1[N+](=O)[O-]`: the inhibition is 34.1% (inactive).

Regarding `COc1ccc(NC(=S)NC(NC(=O)c2ccc(Cl)cc2Cl)C(Cl)(Cl)Cl)c([N+](=O)[O-])c1` (centres undefined), the inhibition is 36.4% (inactive).

Take `CS(=O)(=O)c1ccc2nc(NC(=O)c3ccc(Cl)cc3)sc2c1`: the inhibition was -55% [at 20 µM] (inactive).

Take `C/C(=N\NC(=O)C1COc2ccccc2O1)c1ccc(C)o1` (centres undefined): the inhibition was 13.3% (inactive).

As to `C/C(=N\NC(=O)C(c1ccccc1)c1ccccc1)c1ccc(O)cc1`, the inhibition is -26.8% [at 20 µM] (inactive).

For the molecule `Oc1ccc2ccccc2c1N=Nc1nccs1`, the inhibition was 109% (active).

`COc1ccc(NC(=S)NC(NC(=O)c2cccc3ccccc23)C(Cl)(Cl)Cl)c([N+](=O)[O-])c1` (centres undefined): the inhibition is -86.5% (inactive).

`Cc1ccc(NS(=O)(=O)c2cccc3cccnc23)c(Br)c1`: the inhibition was -14.5% (inactive).

For `CCOc1cccc(C(=O)N(Cc2cccc(F)c2)C2CCS(=O)(=O)C2)c1` (centres undefined), the inhibition is -33.2% (inactive).

`COCCn1c(SCC(=O)N2CCCC2)nnc1-c1ccco1`: the inhibition is 10.6% (inactive).

Turning to `C/C(=N\Nc1ncc(Cl)cc1Cl)c1ccc(C#N)cc1`, the inhibition is -10% (inactive).

Take `CC(=O)Nc1ccc(S(=O)(=O)NCCC(=O)OCc2ccc([N+](=O)[O-])cc2)cc1`: the inhibition is 16.8% (inactive).

Turning to `Cc1ccc(NC(=O)c2ccc(Nc3c([N+](=O)[O-])cc([N+](=O)[O-])cc3[N+](=O)[O-])cc2)cc1`, the inhibition was 1.3% (inactive).

On to `CCCCN(CCCNC(=O)C1CCN(S(=O)(=O)N2CCOCC2)CC1)Cc1ccccc1`, for which the inhibition was 28.7% (inactive).

As to `COc1cc2c(cc1OC)C1(CCCC1)CNC2c1ccc([N+](=O)[O-])cc1` (centres undefined), the inhibition was -8.4% (inactive).

For `COc1ccc(C(=O)/C=C/C(=O)N(CC(=O)NC2CCCCC2)CC2CCCO2)c(O)c1` (centres undefined), the inhibition was 82.5% (active).

Take `CCOC(=O)c1cnn(-c2nc(SC)nc3sc4c(c23)CCCC4)c1N`: the inhibition is 5.6% (inactive).

Turning to `CC(=O)c1cc(-c2ccccc2)[nH]c1N1CCOCC1`, the inhibition is -10.8% (inactive).

On to `COc1cccc2sc(Nc3nc(-c4cc5ccccc5oc4=O)cs3)nc12`, for which the inhibition is -2.1% (inactive).

As for `Cc1cccc(-n2c(SCc3ccc(C#N)cc3)nnc2-c2c[nH]c3ccccc23)c1`, the inhibition is 6.1% (inactive).

As to `C/C(=N\NC(=O)COc1ccccc1-c1ccccc1)c1ccc(O)cc1O`, the inhibition was -14.4% (inactive).

Take `Cc1nc(Cl)c(C(=O)NCc2ccccc2)c(C)c1Cl`: the inhibition is 7.6% (inactive).

For `COc1ccccc1/C=N/N1C(=O)c2cccc3cccc(c23)C1=O`, the inhibition is -44.5% (inactive).

For `O=C1/C(=C/c2ccco2)SC(=S)N1c1cccnc1`, the inhibition was -2.4% (inactive).

As to `C/C(=N\NC(=O)c1cccc(Br)c1)c1cccnc1`, the inhibition was -7.4% (inactive).

As to `Cc1ccc(-n2[nH]c(C)c(/C=N/c3cccc(C)n3)c2=O)cc1`, the inhibition was 21.8% (inactive).

`O=C1COc2ccc(-c3csc(=Nc4ccc(OC(F)F)cc4)n3CC3CCCO3)cc2N1` (centres undefined): the inhibition was 14.3% (inactive).

Regarding `Oc1c(C(c2ccccc2Cl)N2CCCC2)ccc2cccnc12` (centres undefined), the inhibition is 57.9% (active).

For `Nc1ccc(N=Nc2ccccc2)c2cccnc12`, the inhibition was -4.3% (inactive).

With `N/C(=N\OC(=O)c1ccc2c(c1)OCO2)c1cccnc1`, the inhibition is -2.2% [at 20 µM] (inactive).

For the molecule `CCCCN(C)CC(O)Cn1cc(/C=C/C(=O)c2cccs2)c2ccccc21` (centres undefined), the inhibition is 19.9% (inactive).

For `COc1ccc(C(=O)/C=C/C(=O)N(Cc2ccc3c(c2)OCO3)C(C(=O)NC2CCCCC2)c2ccncc2)c(O)c1` (centres undefined), the inhibition was 15.5% (inactive).

On to `COc1cc(C(=O)N/N=C(\C)c2ccccn2)cc(OC)c1OC`, for which the inhibition is -6.4% (inactive).

On to `O=C(NNc1nc2c(F)cc(F)cc2s1)c1ccccc1`, for which the inhibition is 30.3% (inactive).

`O=[N+]([O-])c1c(Nc2ccccc2O)ccc2nonc12`: the inhibition was 35.9% (inactive).

Take `C=CCN1C(=O)/C(=C\C=C2\N(C)c3ccccc3C2(C)C)SC1=S`: the inhibition was 3.2% (inactive).

As to `CCC1CCCCN1C(=O)CSc1nc(N)cc(N)n1` (centres undefined), the inhibition was 0.8% [at 20 µM] (inactive).

As to `NS(=O)(=O)c1ccc(NC(=O)Nc2ccc(S(N)(=O)=O)cc2)cc1`, the inhibition is 27.6% (inactive).

Take `CCCCn1c(-c2cccs2)nc2oc3ccccc3c(=O)c2c1=O`: the inhibition is 17.8% (inactive).

`CCOC(=O)N1CCN(c2cc(NCCC(=O)O)c3c4c(onc24)-c2ccccc2C3=O)CC1`: the inhibition is -32.6% (inactive).

As for `O=C(c1ccccc1)c1ccc(Sc2ccc([N+](=O)[O-])cc2)cc1`, the inhibition was 10.8% (inactive).

As to `Cc1nc(CSc2ccc(Cl)cc2)cs1`, the inhibition was 1.3% (inactive).

With `O=C(Nc1ccc(CN2CCS(=O)(=O)CC2)cc1)c1ccccc1`, the inhibition was 0.1% (inactive).

Regarding `O=C(CSc1nnc2c(Cl)cc(C(F)(F)F)cn12)N(Cc1ccccc1)Cc1ccccc1`, the inhibition is 1% (inactive).

Regarding `CN(C(=O)COC(=O)c1cc2c(s1)CCCCC2)C1CCS(=O)(=O)C1` (centres undefined), the inhibition was 31.3% (inactive).

As to `CCN(CC)S(=O)(=O)c1cc(OC)ccc1N=Nc1ccc(O)c2ncccc12`, the inhibition is -5.1% (inactive).

Take `CCN1CCN(C(=S)c2ccc(Cl)cc2)CC1`: the inhibition was 12.5% (inactive).

Regarding `C=CCN1C(=O)C(CC(=O)O)SC1=Nc1ccc(C(=O)O)cc1` (centres undefined), the inhibition is 5.3% (inactive).

On to `Nc1cc(=O)[nH]c(SCC(=O)Nc2cc([N+](=O)[O-])ccc2Cl)n1`, for which the inhibition is 15.1% (inactive).

`O=[N+]([O-])c1ccc(Sc2cccc[n+]2[O-])c2nonc12`: the inhibition was 93% (active).

In the case of `CC1=NN(c2ccc(C)cc2)C(=O)/C1=C\C=C\c1ccccc1`, the inhibition is -74.7% (inactive).

With `COc1ccc(N)c2c1C(=O)c1ccccc1C2=O`, the inhibition was 20.4% (inactive).

Take `Cc1nc(NC(=O)CSC2=NCCS2)sc1C(=O)N(C)C`: the inhibition is -22.6% (inactive).

`N#CCC(=O)NNC(=S)NC(=O)C(c1ccccc1)c1ccccc1`: the inhibition is -32.2% [at 20 µM] (inactive).

In the case of `O=[N+]([O-])c1cc(CN2CCN(c3ccccc3)CC2)c(O)c2ncccc12`, the inhibition is 12% [at 20 µM] (inactive).

In the case of `CCCN(CCC)S(=O)(=O)c1ccc(C(=O)Nc2nnc(-c3cc(OC)cc(OC)c3)o2)cc1`, the inhibition was -91.7% (inactive).

`Cc1ccc(C(=O)N[C@@H](C)CN2C3=NC[C@H](C(C)C)N3C[C@H]2Cc2ccc(O)cc2)cc1Br`: the inhibition is 19.2% (inactive).

`O=C(NC1(C(F)(F)F)OCCO1)c1ccc(F)cc1`: the inhibition was -28.6% [at 20 µM] (inactive).

With `COc1cc(/C=C2\SC(=S)N(NC(=O)c3ccc(O)cc3)C2=O)ccc1O`, the inhibition is 47.2% (inactive).

Consider `O=c1cc(-c2ccccc2)nc(Cc2c(Cl)cccc2Cl)[nH]1`, for which the inhibition is 29.4% (inactive).

With `N=C1S/C(=C\c2ccco2)C(=O)N1c1nccs1`, the inhibition is 71% (active).

Take `O=C(c1ccccn1)N1CCN(c2cccc(C(F)(F)F)c2)CC1`: the inhibition is -1.3% (inactive).

Take `Cn1c(=O)[nH]c(=O)c2c1nc(NCCN)n2CCOc1ccccc1`: the inhibition is -30.9% [at 20 µM] (inactive).

As for `COc1cc(NS(=O)(=O)c2ccc(C)cc2)c2ncccc2c1`, the inhibition was 7.9% (inactive).

For the molecule `Cc1ccc2nc(-c3ccccn3)[nH]c2c1`, the inhibition is -33.9% [at 20 µM] (inactive).

For the molecule `O=C(NCCc1nnc2ccc(N3CCCCCC3)nn12)c1ccccc1`, the inhibition was -2.6% (inactive).

Take `O=C(OCn1ncc(Cl)c(Cl)c1=O)c1ccc(F)cc1`: the inhibition is 5.2% (inactive).

Turning to `O=[N+]([O-])c1c(Nc2ccc(O)cc2)cc(Cl)c2nonc12`, the inhibition was 104% (active).

Turning to `CCOC(=O)C1CCN(S(=O)(=O)c2cc(C(=O)N3CCCCC3)ccc2OC)CC1`, the inhibition was 2.3% (inactive).

Consider `O=C(O)CC1(CC(=O)Nc2ccc(C(F)(F)F)cc2)CCCC1`, for which the inhibition is -5.5% (inactive).

For the molecule `Cc1ccc(-c2nnc(SCC(N)=O)n2C)cc1`, the inhibition is -13.4% [at 20 µM] (inactive).

With `CS(=O)(=O)Nc1cccc2cccnc12`, the inhibition was 30.9% (inactive).

Regarding `Cc1ccc(C)c(S(=O)(=O)N2CCC3(CC2)OCCO3)c1`, the inhibition is 11.1% (inactive).

Take `CC(C)c1nc2sc3c(c2c(=O)n1N)CC(C)(C)OC3`: the inhibition was 13% (inactive).

With `C/C(=N\NC(=O)c1c[nH]c2ccccc12)c1ccccn1`, the inhibition is 21.4% (inactive).

Regarding `CCOc1ccccc1C(=O)NC1CC2CCCC(C1)N2Cc1ccccc1` (centres undefined), the inhibition is 5.8% (inactive).

On to `CC(/C=N\N1CCN(c2ccc(Cl)cc2)CC1)=C\c1ccccc1`, for which the inhibition was 53.7% (inactive).

As to `O=S1(=O)NC(=NCCc2ccccn2)c2ccccc21`, the inhibition is 20.9% (inactive).
